CIT2 TOR yeast = alters CIT2-GFP fluorescence in TOR pathway yeast screen. AID 2029. GFP response vs DMSO, % at 10 µM. 0.065% of 320,000 active. S. cerevisiae CIT2-GFP strain, flow cytometry, 3 h; 100 means same as DMSO wells;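 active means GFP response relative to DMSO above a set limit, near the screen mean plus 3 SD, cut at about 150% in these data; inconclusive means Fewer than 70 cells measured for a yeast strain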;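 further: ratio of well median GFP fluorescence to mean of DMSO wells on the plate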
RPL19A-GFP yeast = modulators of TOR pathway RPL19A-GFP in S. cerevisiae; S. cerevisiae RPL19A-GFP strain, flow cytometry, 3 h; hits give low values; percent response vs DMSO, % at 10 µM; 0.3% of 330,000 active;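 active means percent response vs DMSO below 50%; inconclusive means fewer than 70 events counted for the yeast strain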;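 further: median channel GFP fluorescence of the barcoded RPL19A-GFP strain; lower means less RPL19A-GFP as with rapamycin TOR inhibition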
MEP2 TOR yeast = modulators of TOR pathway MEP2-GFP in S. cerevisiae | S. cerevisiae MEP2-GFP strain, flow cytometry GFP, 3 h; 100% = DMSO control level | GFP response vs DMSO, % at 10 µM | 0.51% of 330,000 active | AID 2016;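 active means GFP response versus DMSO above a set limit, roughly screen mean plus 3 SD, cut at about 180% in these data; inconclusive means fewer than 70 cells counted for a yeast strain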;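 further: median GFP fluorescence of the barcode-gated MEP2-GFP cells per well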
AGP1-GFP MLPCN = yeast TOR pathway AGP1-GFP modulation | GFP response vs DMSO, % at 10 µM | 0.02% of 320,000 active | S. cerevisiae AGP1-GFP multiplex flow cytometry, 3 h; GFP as percent of DMSO wells;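 active means GFP response relative to DMSO above a set limit, near screen average plus 3 SD, cut at about 150% in these data; inconclusive means fewer than 70 cells counted for the yeast strain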;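 further: median GFP channel fluorescence of the gated AGP1 strain per well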
LAP4 TOR yeast = alters LAP4-GFP fluorescence in TOR pathway yeast screen. S. cerevisiae LAP4-GFP multiplex, flow cytometry GFP, 3 h; median GFP as percent of DMSO wells. GFP response vs DMSO, % at 10 µM. 0.34% of 320,000 active;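 active means GFP response vs DMSO above a set limit, about the screen mean plus 3 SD, cut at about 150% in these data; inconclusive means under 70 cell events counted for the yeast strain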
Hits are given with their value; - = inactive; ? = inconclusive; . = not tested or not shown; [ ] = dose if it differs, or a comment. In the library only some 0.93% were active in any assay of this set; here they are far more common.

SMILES	CIT2 TOR yeast	RPL19A-GFP yeast	MEP2 TOR yeast	AGP1-GFP MLPCN	LAP4 TOR yeast
Cc1c(NN=C(C#N)C#N)c(=O)n(-c2ccccc2)n1C	-	-	-	-	-
COC(=O)C(CCCN1C(=O)c2ccccc2C1=O)(NC(C)=O)c1nn[nH]n1 (stereo not given)	-	-	-	-	-
CC(=O)c1cccc(NC(=O)Nc2ccccc2)c1	?	-	582[may fluoresce violet]	-	-
CCOC(=O)C1=C(Cc2ccc(Cl)cc2)C(=O)c2ccccc2C1=O	-	-	-	-	189.7
CC(Nc1cc(C)cc(C)c1)=[N+](C)CCNS(=O)(=O)c1ccc(Cl)cc1	152[may fluoresce green]	-	-	-	-
COc1ccc(C(CNC(=O)CNS(=O)(=O)c2ccc(NC(C)=O)cc2)N2CCOCC2)cc1 (stereo not given)	-	-	-	-	-
Cc1cc(N2CCN(Cc3cn(C)nc3-c3ccccc3F)CC2)cc(C)n1	-	-	-	-	-
C=CCn1c(C)cc(C(=O)CN2C(=O)NC3(CCCc4ccccc43)C2=O)c1C (stereo not given)	?	26.8[may fluoresce violet]	436.6[may fluoresce violet]	?	-
Oc1ccc2ccccc2c1/C=N/c1nc2c(s1)CCCC2	-	-	-	-	-
CN(C)CCNC(=O)C1(O)c2cc(Br)ccc2NC(=O)N1c1ccc(Cl)cc1 (stereo not given)	-	-	-	-	-
CC(=O)c1cccc([N+](=O)[O-])c1	-	-	-	-	-
S=C(NCCCN1CCOCC1)NCCCN1CCOCC1	-	-	-	-	-
CCOc1ccc(Nc2nc(N)c([N+](=O)[O-])c(NCc3ccccc3)n2)cc1	-	-	-	-	-
Cc1ccc(OCC(=O)Nc2ccc(NC(=O)c3ccco3)cc2)c(C)c1	-	-	-	-	-
COc1ccccc1NC1=C(C)C(=O)CC1	?	-	314.7[may fluoresce violet]	-	-
CN1CCCC1CCNc1ccc2c(=O)c3ccccc3oc2c1 (stereo not given)	?	44.2[may fluoresce violet]	342.1[may fluoresce violet]	-	-
CCN(CC(=O)NCCN1CCOCC1)S(=O)(=O)c1ccc(F)cc1	?	?	280[may fluoresce red and violet]	?	-
CC(=O)Oc1ccccc1C(=O)N(C1CCCCC1)C1CCCCC1	-	-	-	-	-
S=c1[nH]nc(-c2ccco2)n1/N=C/C(Cl)=C/c1ccccc1	-	-	-	-	167
O=C(NC(=S)NNC(=O)c1ccco1)c1ccc(F)cc1	?	8.6[may fluoresce violet]	?	?	?
COC(=O)C1=C(C)NC(C)=C(C(=O)OC)C1c1ccc(OC(=O)c2oc3ccccc3c2C)c(OC)c1	157	-	-	-	-
Cc1ccc(C)c(C(=O)COc2ncnc3ccccc23)c1	-	-	-	-	-
CN1CCc2c(sc3c2C(=O)NC(c2ccc4c(c2)OCO4)N3)C1 (stereo not given)	-	-	202.5	-	-
CCC(=O)N1CCc2cc(S(=O)(=O)CCC(=O)Nc3ccc(OC)cc3)ccc21	?	20[may fluoresce violet]	-	?	-
CC(OC(=O)c1ccccc1CCc1ccccc1)C(N)=O (stereo not given)	?	22.0[may fluoresce violet]	373.3[may fluoresce violet]	?	-
SMILES	CIT2 TOR yeast	RPL19A-GFP yeast	MEP2 TOR yeast	AGP1-GFP MLPCN	LAP4 TOR yeast
Cc1noc(C)c1COc1ccc(C(=O)N2CCN(c3ccccn3)CC2)cc1	-	-	-	-	-
CCOc1cc(/C=C2\SC(=NC)N(C)C2=O)c(Br)cc1OC(C)=O	?	40.8[may fluoresce violet]	197.4[may fluoresce violet]	?	-
CCc1cc(=O)oc2c(CNCc3ccccc3F)c(O)c(Cl)cc12	?	-	228.6[may fluoresce violet]	?	-
S=c1[nH]nc(NCCCN2CCOCC2)s1	-	-	327	-	-
O=C(COC(=O)C1CCN(c2ccc(C(F)(F)F)cn2)CC1)Nc1cccc(F)c1	-	-	-	-	152
CCC1(c2ccc(F)cc2)NC(=O)N(CC(=O)NCc2ccccc2Cl)C1=O (stereo not given)	-	-	-	-	-
CN(Cc1ccccc1)S(=O)(=O)c1ccc(OCC(=O)NCc2ccccn2)cc1	-	-	-	-	-
CCOc1ccc(CN(C)c2nc(-c3cccnc3)nc3ccccc23)cc1OC	?	48.5[may fluoresce violet]	259.2[may fluoresce violet]	?	-
COc1cccc(CNC(=O)CCS(=O)(=O)c2ccc3c(c2)NC(=O)CO3)c1	-	-	-	-	-
CCC(=O)NC(c1ccc(C)cc1)c1cc(Cl)c2cccnc2c1O (stereo not given)	-	-	-	-	-
CN(CC(=O)Nc1ccc(N2CCOCC2)cc1)C(=O)CCNC(=O)c1ccc(Br)cc1	-	-	-	-	-
COc1ccccc1N=c1oc2cc(O)ccc2cc1C(N)=O	?	15[may fluoresce violet]	298[may fluoresce violet]	?	-
CN(C)c1ccc(CNS(=O)(=O)c2csc(C(N)=O)c2)cc1	?	33[may fluoresce violet]	-	-	-
CCn1c(=S)sc2c(=O)[nH]c(C)nc21	?	40.2[may fluoresce violet]	298.0[may fluoresce violet]	?	-
COc1ccc2c(c1OC)C(=O)N(c1ccc(C)cc1)C2	-	-	-	-	-
O=C(OCC(=O)N1CCN(C(=O)c2ccco2)CC1)c1cn(-c2ccccc2)nc1-c1ccccc1	-	-	-	-	-
CC(=O)Nc1ccc(NC(=O)Cc2sc(C)nc2-c2ccc(C)cc2)cc1	-	-	-	-	-
Cc1c(NS(=O)(=O)CC23CCC(CC2=O)C3(C)C)c(=O)n(-c2ccccc2)n1C (stereo not given)	?	-	205[may fluoresce violet]	?	-
Cc1cccn2c(=O)c3cc(C(=O)NCC4CCCO4)c(=N)n(CCN4CCOCC4)c3nc12 (stereo not given)	?	49[may fluoresce violet]	605[may fluoresce violet]	?	-
COc1ccc(C(=O)O/N=C2\C(=O)N(C)c3ccccc32)cc1	-	-	-	-	-
Cc1ccc(CCNC(=O)CCS(=O)(=O)c2ccc3c(c2)oc(=O)n3C)cc1	?	-	207[may fluoresce violet]	?	-
Cc1cc(C(=O)CN2C(=O)NC3(CCCc4ccccc43)C2=O)c(C)n1Cc1cccs1 (stereo not given)	-	-	-	-	-
O=[N+]([O-])c1ccccc1OCCOc1ccccc1[N+](=O)[O-]	-	-	530	155	167
NNC(=O)[C@H](Cc1ccccc1)NC(=O)Nc1ccc2c(c1)OCCO2	-	-	-	-	-
CC(C)NC(=O)COc1ccc(S(=O)(=O)N(C)Cc2ccccc2)cc1	?	-	408[may fluoresce violet]	-	-
NNC(=O)c1ccc(COc2ccc3ccccc3c2)cc1	-	-	-	-	192.5
COc1ccccc1N=c1oc2cc(O)ccc2cc1C(=O)NCC1CCCO1 (stereo not given)	-	-	-	-	-
OCCCNc1ncnc2oc(-c3ccccc3)c(-c3ccccc3)c12	-	-	-	-	-
CC1(C)CCC[C@]2(C)[C@H]3CC(=O)O[C@]3(C)CC[C@@H]12	-	-	-	-	-
CCc1ccc(Nc2nnc(SCC(=O)Nc3sccc3C(N)=O)s2)cc1	?	40[may fluoresce violet]	194[may fluoresce violet]	-	-
